Bioassay records as filed in PubChem BioAssay.
This is a sample that favours compounds with a hit; in the whole collection about 19% have one here.
TDP1 block = qHTS Assay for Inhibitors of Tyrosyl-DNA Phosphodiesterase (TDP1); 350,000 tested, 0.28% active; Potency, µM (titrated, usually from 130 µM), inactives show at the highest dose activity change, negative = inhibition, most hits filed as inhibitors; recombinant TDP1, AlphaScreen DNA substrate cleavage; also: potency is read from the fitted curve at half-maximal effect; % is scaled to controls: 0 for no effect and ±100 for the full control effect; nearly all actives have a fitted effect of over 40% in size
Target sequence (Q9NUW8 whole entry, looked up): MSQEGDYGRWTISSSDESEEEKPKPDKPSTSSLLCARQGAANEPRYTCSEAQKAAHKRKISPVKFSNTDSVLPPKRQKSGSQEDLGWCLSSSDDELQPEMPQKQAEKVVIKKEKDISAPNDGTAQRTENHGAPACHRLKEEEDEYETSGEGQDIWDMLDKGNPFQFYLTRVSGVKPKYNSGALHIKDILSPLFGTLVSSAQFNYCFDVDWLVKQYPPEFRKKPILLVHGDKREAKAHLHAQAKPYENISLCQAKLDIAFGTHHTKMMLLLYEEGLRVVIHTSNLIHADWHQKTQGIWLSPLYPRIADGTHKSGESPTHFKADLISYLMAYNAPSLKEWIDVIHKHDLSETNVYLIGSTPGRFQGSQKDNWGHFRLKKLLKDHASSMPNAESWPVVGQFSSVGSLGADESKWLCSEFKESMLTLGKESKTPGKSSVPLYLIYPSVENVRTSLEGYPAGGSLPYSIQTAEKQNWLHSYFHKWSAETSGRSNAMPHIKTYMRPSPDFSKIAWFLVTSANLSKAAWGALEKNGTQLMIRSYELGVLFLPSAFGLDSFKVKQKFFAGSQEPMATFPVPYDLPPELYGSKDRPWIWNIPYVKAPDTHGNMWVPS
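Here, a 5' biotin and 3' phosphotyrosine-FITC DNA oligonucleotide reports Tdp1 activity: intact substrate bridges AlphaScreen beads, while cleavage leaves a 3' phosphate and drops signal. All incubations at room temperature.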
HepG2 viability = qHTS for Inhibitors of TGF-b: Cytotox Counterscreen. HepG2 CAGA-GFP viability, ATP luminescence, 18 h. Potency, µM (titrated, usually from 46.1 µM), for inactives: at the top dose activity change, negative = cytotoxicity, actives largely listed as cytotoxic. 410,000 tested, 0.76% active; also: potency is read from the fitted curve at half-maximal effect
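HepG2 CAGA-GFP cells (1000/well, DMEM with 1% FBS) received compound, then TGF-beta at 500 pg/mL final, and were incubated 18 hours at 37 degrees C. Viability was read by CellTiter-Glo luminescence. Media-only wells were set as complete cell-killing and DMSO as no toxicity.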
TGFb SMAD3 inh = qHTS for Inhibitors of TGF-b | HepG2 CAGA-GFP TGF-b/SMAD3 reporter, GFP fluorescence, 18 h; TGF-beta stimulated, 500 pg/mL final | Potency, µM (titrated, usually from 46.1 µM), for inactives: at the top dose activity, negative = inhibition, usual class: inhibitors | 410,000 tested, 1.2% active | AID 588855, 2011; also: potency is read from the fitted curve at half-maximal effect; % is scaled to controls: 0 for no effect and ±100 for the full control effect; nearly all actives have a fitted effect of over 65% in size
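TGF-beta reporter screen: HEPG2 CAGA-GFP, 1% FBS, 500 pg/mL TGF-beta final, 18 h; per-cell GFP summed per well; curves fitted and categorized by class.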
TDP1 cell noCPT = qHTS for Inhibitors of human tyrosyl-DNA phosphodiesterase 1 (TDP1): qHTS in cells in absence of CPT | DT40 Tdp1-/- hTDP1 cells, no CPT, ATP luminescence, 48 h | Potency, µM (titrated, usually from 46.2 µM), for the others: top-dose activity change, negative = growth inhibition, most hits filed as inhibitors | 420,000 tested, 15% active | AID 686978, 2013; also: potency is read from the fitted curve at half-maximal effect; % is scaled to controls: 0 for no effect and ±100 for the full control effect; nearly all actives have a fitted effect of over 55% in size
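A cellular qHTS used chicken DT40 cells lacking endogenous Tdp1 but carrying stably transfected human TDP1. Compounds were applied without camptothecin, and cell growth kinetics were judged by ATP-dependent luminescence after ≥48 hr.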
TDP1 cell CPT = qHTS for Inhibitors of human tyrosyl-DNA phosphodiesterase 1 (TDP1): qHTS in cells in presence of CPT | Potency, µM (doses to about 46.2 µM), without a hit: at the top dose activity change, negative = growth inhibition, hits mostly inhibitors | AID 686979, 2013 | 420,000 tested, 12% active | chicken DT40 Tdp1-/-;hTDP1 cells + 20 nM CPT, ATP luminescence, 48 h; also: potency is read from the fitted curve at half-maximal effect; % is scaled to controls: 0 for no effect and ±100 for the full control effect; nearly all actives have a fitted effect of over 55% in size
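Chicken DT40 Tdp1-/- cells stably complemented with human TDP1 were seeded at 400 cells/well in medium containing 20 nM camptothecin, exposed to pin-transferred compounds, and grown at 37 °C for at least 48 hr. Viability was read as ATP luminescence.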
IL-1B inflam inh = qHTS for Inhibitors of Inflammasome Signaling: IL-1-beta AlphaLISA Primary Screen | THP-1 LPS/ATP IL-1B secretion, AlphaLISA, 16 h; stronger effect = lower value | activity change, % at 57.5 µM | 360,000 tested, 4.7% active; in the data active = activity change below about -50%; inconclusive = mostly about -30% to -49%; also: % is scaled to controls: 0 for no effect and ±100 for the full control effect
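THP-1 cells pretreated 1 hr with compounds (up to 57.5 uM final), then stimulated with LPS (250 ng/mL final) plus ATP (1.25 mM final); secreted IL-1B measured by AlphaLISA after 16 hr, decreased signal indicating inhibition.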
* marks the source's active call; other numbers are inactive results; [ ] = dose if it differs, or a comment. Unless noted, calls follow the shape of the dose curve; as a rule, active = well fitted curve in the direction sought with a large enough effect; inconclusive = small, poorly fitted or top-dose-only effect, or another doubt; inactive = no such curve, though single readings can be large; an effect the other way counts as inactive or inconclusive.

CCCOP(=O)(c1ccc(N(C)C)cc1)C(O)c1ccccc1OC (stereo unspecified) was read as TDP1 block 1.0%, HepG2 viability -1.8%, TGFb SMAD3 inh -29.1%, TDP1 cell noCPT inconclusive, TDP1 cell CPT -7.0% and IL-1B inflam inh -14.6.
O=C(COc1cc(F)ccc1[N+](=O)[O-])Nc1ccc(N2CCCCC2)cc1 was read as HepG2 viability -1.7%, TGFb SMAD3 inh 6.1%, TDP1 cell noCPT inconclusive, TDP1 cell CPT inconclusive and IL-1B inflam inh -67.0*.
Cc1cc(C)cc(C(=O)NCCn2cc(C(=O)N3CCSCC3)nn2)c1 was read as TDP1 cell noCPT -10.0% and TDP1 cell CPT 10.7%[9.04 µM].
C=C(C)COc1ccc(-c2nc(N)ncc2-c2ccc(Br)cc2)c(O)c1 was read as HepG2 viability -105.3%, TGFb SMAD3 inh 15.8µM*, TDP1 cell noCPT inconclusive, TDP1 cell CPT inconclusive and IL-1B inflam inh 0.0.
Screening COc1ccc(NC(=O)N2CC[C@@]3(CCCNC3)C2)cc1 returned TDP1 cell noCPT -21.3% and TDP1 cell CPT -20.4%.
Screening CCOc1ccc(Cc2nccc3cc(OCC)c(OCC)cc23)cc1OCC returned TDP1 block 5.8%, TDP1 cell noCPT 5.8µM* and TDP1 cell CPT 5.8µM*.
CCOC(=O)NC(=O)/C(C#N)=N\Nc1ccc(Cl)cc1 was read as TDP1 block 8.0%, HepG2 viability -6.8%, TGFb SMAD3 inh -2.2%, TDP1 cell noCPT -15.9%, TDP1 cell CPT -3.9% and IL-1B inflam inh 1.7.
`COc1cccc(NC(=O)C(Cc2ccccc2)NS(=O)(=O)c2ccc3c(c2)c(=O)n(C)c(=O)n3C)c1` (stereo unspecified) gave TDP1 block 3.5%, HepG2 viability -10.2%, TGFb SMAD3 inh inconclusive, TDP1 cell noCPT inconclusive and TDP1 cell CPT -19.7%.
`COc1cccc(-c2nc(CS(=O)(=O)CC(=O)NC3CCCC3)c(C)o2)c1` gave TDP1 block 11.6%, HepG2 viability -10.0%, TGFb SMAD3 inh -20.6%, TDP1 cell noCPT 19.6%, TDP1 cell CPT -1.0% and IL-1B inflam inh 28.6.
`N[C@@]1(C(=O)O)CN[C@@H](C(=O)O)C1` gave TDP1 block 0.0%, TDP1 cell noCPT -12.9% and TDP1 cell CPT -16.2%.
`C/C=C(\C)C(=O)NCCN1C2=NC[C@H](C)N2C[C@@H]1Cc1ccc(OC)cc1` gave TDP1 block 3.8%, HepG2 viability 51.0%, TGFb SMAD3 inh 16.9%, TDP1 cell noCPT -0.6%, TDP1 cell CPT -20.4% and IL-1B inflam inh -2.0.
For COc1ccccc1NC(=S)Nc1cccc2cnccc12 the results were TDP1 block -3.2%, HepG2 viability -27.8%, TGFb SMAD3 inh -25.0%, TDP1 cell noCPT 23.1µM*, TDP1 cell CPT 25.9µM* and IL-1B inflam inh 12.2.
`CCC1CN(C(=O)Nc2ccccc2C(F)(F)F)c2ccccc2S1` (stereo unspecified) gave TDP1 block 11.2%, HepG2 viability 1.0%, TGFb SMAD3 inh -3.8%, TDP1 cell noCPT 2.6% and TDP1 cell CPT -9.9%.
For O=c1c2ccccc2nc(SCc2ccccc2)n1CC1CCCO1 (stereo unspecified) the results were TDP1 block -3.8%, HepG2 viability -3.7%, TGFb SMAD3 inh 1.2%, TDP1 cell noCPT inconclusive, TDP1 cell CPT inconclusive and IL-1B inflam inh 21.5.
For Cc1nn(CC(O)CN2c3ccccc3Sc3ccccc32)c(C)c1Br (stereo unspecified) the results were TDP1 block 7.0%, HepG2 viability -120.9%, TGFb SMAD3 inh 12.6µM*, TDP1 cell noCPT inconclusive, TDP1 cell CPT inconclusive and IL-1B inflam inh -11.2.
COc1ccc2cc(C)c3nnc(SCC(=O)Nc4nc(-c5ccc(F)cc5)cs4)n3c2c1 was read as TDP1 block -5.1%, HepG2 viability 0.3%, TGFb SMAD3 inh inconclusive, TDP1 cell noCPT 23.1µM*, TDP1 cell CPT 20.6µM* and IL-1B inflam inh 7.5.
`CCOc1ccc(CN(C(=O)c2cc(=O)c3cc(Cl)ccc3o2)C2CCS(=O)(=O)C2)cc1` (stereo unspecified) gave TDP1 block 6.1%, HepG2 viability 4.2%, TGFb SMAD3 inh -0.2%, TDP1 cell noCPT inconclusive and TDP1 cell CPT -0.7%.
Screening CC(C)(C)c1ccc(Oc2ccc(NC(=O)CCC(=O)OCC(=O)c3ccccc3)cc2)cc1 returned HepG2 viability -54.9%, TGFb SMAD3 inh inconclusive, TDP1 cell noCPT 13µM* and TDP1 cell CPT 14.6µM*.
`COC(=O)CNC(c1ccccc1)c1cc(Br)ccc1NC(=O)c1ccccc1` (stereo unspecified) gave TDP1 block 2.2%[12.3 µM], HepG2 viability -53.3%, TGFb SMAD3 inh inconclusive, TDP1 cell noCPT inconclusive and TDP1 cell CPT 20.6µM*.
Screening Cc1ccccc1OCC(O)Cn1c(N2CCCCC2)nc2c1c(=O)[nH]c(=O)n2C (stereo unspecified) returned TDP1 block 2.9%, HepG2 viability -18.8%, TGFb SMAD3 inh -14.3%, TDP1 cell noCPT 8.2µM*, TDP1 cell CPT inconclusive and IL-1B inflam inh 57.4.
`S=C(NCc1ccco1)N1CCN(Cc2ccc(Cl)cc2Cl)CC1` gave TDP1 block 8.6%, HepG2 viability 1.5%, TGFb SMAD3 inh inconclusive, TDP1 cell noCPT 23.1µM*, TDP1 cell CPT inconclusive and IL-1B inflam inh inconclusive.
For CN(C(=O)c1cccc(NC(=O)C2CCN(C(=O)OC(C)(C)C)CC2)c1)C1CCCCC1 the results were TDP1 block 1.1%, HepG2 viability -21.0%, TGFb SMAD3 inh inconclusive, TDP1 cell noCPT 13µM*, TDP1 cell CPT 20.6µM* and IL-1B inflam inh 3.1.
Cc1noc(C)c1C(=O)Nc1nc(C23CC4CC(CC(C4)C2)C3)cs1 was read as TDP1 block -6.5%, HepG2 viability -77.2%, TGFb SMAD3 inh -2.6%, TDP1 cell noCPT 18.4µM*, TDP1 cell CPT inconclusive and IL-1B inflam inh -58.4*.
